Source: the supplement of paper PMC10338343
± gives the standard deviation.

Tested on: MILI (PIWIL2) piRISC loaded with L1MC piRNA (26 nt)
Experiment: pre-steady-state target cleavage rate (min^-1); guide: L1MC piRNA 5'p-UAACUAAAUACUAUGCAAGCUGUAGG; MIWI and MILI are mouse PIWI proteins and EfPiwi is from a freshwater sponge; tags in brackets are library labels; higher = faster piRNA-guided slicing of the target
Details: auxiliary factor: 500 nM mouse GTSF1
Outline: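 For Cleave-'n-Seq, a transcribed, DNA-blocked target RNA library […] met 1 nM active affinity-purified piRISC with one synthetic guide at 33 °C for 0–8 or 0–960 min in HEPES–potassium acetate buffer, with or without 500 nM GTSF1 partner protein. Uncleaved targets were sequenced and normalised to depth and weakly complementary targets, with three trials pooled and k3 capped at 0.0001 min^-1. A burst-and-steady-state fit supplied the pre-steady-state cleavage rate.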
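Note: 1 nM active piRISC with 0.1 nM target library at 33 °C single turnover.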

Q: Which “pre-steady-state target cleavage rate” value does the source give for UCCUGGAUCACGUUGCAUAGUAUUUUCAAA here?
A: 0.0743 ± 0.025

Q: How did the “pre-steady-state target cleavage rate” value turn out when UCCUGGAUGAGCUUGCAUUCUAUUUAGUUA was run?
A: 0.0348 ± 0.0092

Q: Which “pre-steady-state target cleavage rate” value does the source give for UCCUGGUACAGCUUGCAUUGUAUUAAGUUA here?
A: 0.0503 ± 0.011

Q: With UCCUGGAUGUCGUUGGAAAGUAUUUAGUUA as the sequence, how does the “pre-steady-state target cleavage rate” value read?
A: < 0.0001

Q: With UCCUGGAUCUCGUUGCAUAGUAUUUAGAAA as the sequence, how does the “pre-steady-state target cleavage rate” value read?
A: 0.141 ± 0.024

Q: UCCUGGAUGUCGAAGCAUAGUAUUCAGUUA was tested. Which “pre-steady-state target cleavage rate” value did it give?
A: 0.00908 ± 0.0042

Q: With UCCUCCUACAGCUUGCAUAGAUAUUAGUUA as the sequence, how does the “pre-steady-state target cleavage rate” value read?
A: 0.0125 ± 0.0045

Q: Which “pre-steady-state target cleavage rate” value does the source give for UCCUGGUACAGCUUGCAUUGUAUUUAGUAA here?
A: 0.112 ± 0.024

Q: With UCCUCCUACAGCUUGCUAAGUAUUUAGAAA as the sequence, how does the “pre-steady-state target cleavage rate” value read?
A: 0.0796 ± 0.016

Q: How did the “pre-steady-state target cleavage rate” value turn out when UCCUCCUACAGCUUGCAUAGAUAUUAGAAA was run?
A: 0.00453 ± 0.0044

Q: For UCCUGGAUGUCCUUGCAUAGUAAAAAGUAA, which “pre-steady-state target cleavage rate” value is on record?
A: 0.00651 ± 0.0043

Q: With UCCUGGAUGUCCAUGCAUAGAAUUUAGUUA as the sequence, how does the “pre-steady-state target cleavage rate” value read?
A: 0.0111 ± 0.0048

Q: How did the “pre-steady-state target cleavage rate” value turn out when UCCUGGAUGUCGAACGUUAGUUUUUAGAUA was run?
A: < 0.0001

Same assay, conditions: auxiliary factor: none (no GTSF1)

Q: For UCCUGGAUGUCGAACGUAUGUGUUUAGUUA, which “pre-steady-state target cleavage rate” value is on record?
A: < 0.0001

Q: For UCCUGGAUGUCGUUGCAUAGAUUUUAGUUA, which “pre-steady-state target cleavage rate” value is on record?
A: 0.00439 ± 0.0019

Q: UCCUGGAUGUCGUUCCUUAGUAUUUAGUUA was tested. Which “pre-steady-state target cleavage rate” value did it give?
A: < 0.0001
